Test results from PubChem BioAssay (EPA / NIEHS).
Active and inactive are the calls of the source. How the source made its calls: active means hit-call score of the fitted dose curve at least 0.9, where 1 is the maximum; inactive means score below 0.9.

The compounds below were run on Interleukin 6 (IL6), IL6 (gene 3569) (assay: LTEA_HepaRG_IL6: Life Technologies and Expression Analysis (LTEA) Assay for Interleukin 6 (IL6) using HepaRG (AID 2283509)). Settings: mRNA level, 48 h; actives raise or lower the signal.
Procedure: LTEA_HepaRG is a cell based, multiplexed-readout assay that uses HepaRG, a human liver cell line, with measurements taken at 48 hours after chemical dosing on a 96-well plate.LTEA_HepaRG_IL6 is one of 102 assay component(s) measured in the LTEA HepaRG cell culture assay. It is a marker of Inflammation.Data from the assay component LTEA_HepaRG_IL6 was analyzed into 1 endpoint. This assay endpoint, LTEA_HepaRG_IL6, was analyzed with bidirectional fitting relative to DMSO as the negative control and baseline of activity. Using a type of inducible reporter, measures of mRNA induction for gain or loss-of-signal activity can be used to understand regulation of transcription factor activity. To generalize the intended target to other relatable targets, this assay endpoint is annotated to the cytokine intended target family, where the subfamily is interleukins.
A total of 1060 chemcials from the ToxCast library were tested in eight-point concentration-response experiments. Cell culture and cytotoxicity assays were conducted at Thermo Fisher Scientific's Custom Services facility (Madison, WI). A single lot of human HepaRG cells (Thermo Fisher Scientific, Frederick, MD) was used for the cell culture experiments. 96-well format collagen type I coated plates of human HepaRG cells were prepared using established methods. Briefly, cryopreserved HepaRG cells were thawed, plated at a density of approximately 100,000 cells/well in HepaRG Thaw, Plate, and General Purpose media (HPRG770, Thermo Fisher Scientific), and incubated for 48 hours. 0.5% DMSO was selected as vehicle control to balance the requisite need of DMSO in HepaRG cultures to maintain differentiation (for example, baseline metabolism, proportions of hepatocytes vs. cholangiocytes), while enabling further hepatic receptor pathway activation (for example, PXR and CAR) in response to chemical exposure. 48 hours after plating, the culture medium was replaced with HepaRG Serum-Free Incudtion Media. Cells were exposed to each test chemical in duplicate and maintained in CO2 incubators for another 48 hours. Chemical plates were thawed to room temperature and 200x concentrations of treatment groups were prepared. 8-point conentration-reponse curves were made with the highest exposure at 100 uM, followed by half-log dilutions, all in 0.5% DMSO. Each test plate contained variouse controls, induction positive controls (1mM phenobarbital), cytotoxicity positive controls ([…] aflatoxin B1), vehicle controls (0.5% DMSO), and total lysis controls (0.5% DMSO). Cell morphology images were taken using an Essen IncuCyte FLR automated microscope, with six 96-well plates imaged in about 24 minutes. Images were captured and exported and JPEG files. Spent culture media was transfered to black-well plates for the LDH assay, and remaining media was sorted at -80 C for later use. Cells were treated with RLT buffer and frozen until shipped for gene expression analysis. Total RNA was isolated from the cell suspension in 75 uL of Buffer RLT (Qiagen, Germantown, MD 20874) by Quintiles/Expression Analysis (Durham, NC) using a custom isolation procedure. Total RNA from each plate well was transferred to a preamplification plate. Fluidigm's 96.96 Dynamic ArrayTM (Fluidigm, Amsterdam, the Netherlands) technology was used for gene expression analyses by quantitative reverse transcription polymerase chain reaction (qRT-PCR, performed by Quintiles/Expression Analysis, Durham, NC)89. Standard TaqManTM Assays (Applied Biosystems/ThermoFisher Scientific, Foster City, CA) were used to assess the expression of 93 genes selected based on their selectivity and sensitivity to important hepatic receptors known to be modulated by environmental chemicals; importance in human hepatocyte functionality; and hepatotoxicity. […]
With `N#Cc1cccnc1` the outcome was “inactive”. In the case of `Oc1cc(Cl)c(Cl)cc1Cl`, the outcome was “inactive”. For `CN(C)C(=S)S`, the outcome was “inactive”. In the case of `CC(C)O.CC(C)O.OCCN(CCO)CCO.OCCN(CCO)CCO.[Ti]`, the outcome was “inactive”. For `O=C(N[C@H]1CN2CCC1CC2)c1ccc2c(c1)OCCO2`, the outcome was “inactive”. With `CCCCCCCCCCCCc1cccc(S(=O)(=O)O)c1` the outcome was “inactive”. For `Cc1cc(C)cc(C)c1`, the outcome was “inactive”. With `Clc1cccc(Cl)c1` the outcome was “inactive”. With `CC(C)(C)c1ccccc1O` the outcome was “inactive”. For `O=C(O)C1(c2ccc3c(c2)OC[C@H](Cc2ccc(-c4ccccc4)cc2)[C@H]3O)CCCC1`, the AC50 was 78.4 µM (active). `OCCN(CCO)CCO` was tested, and the outcome was “inactive”. For `COc1ccccc1N`, the outcome was “inactive”. In the case of `Oc1c(Cl)cc(Cl)cc1Cl`, the outcome was “inactive”. For `Clc1cccc(Cl)c1Cl`, the outcome was “inactive”.
